An excerpt weighted towards active compounds, which were near 0.44% of everything screened.
YopH PTP inh: blocks Yersinia enterocolitica YopH tyrosine phosphatase. actives 0.16% (n = 140,000). AID 898. fluorescence Ex485/Em525. inhibition, % (test concentration not listed); in the data active means inhibition above about 50%
RmlCD inh mix: inhibitors of RmlC and RmlD coupled enzymes; RmlC/RmlD coupled enzyme inhibition, 384-well mixture HTS; inhibition, % at 5.5 µM; AID 1532; actives 0.39% (n = 110,000); in the data active means inhibition above about 30%, passing the limit was not always enough
Starred values were filed as active, the others as inactive; . = no result given; + = active, no number.

SMILES | YopH PTP inh | RmlCD inh mix
CCN(CC)c1ccc(/C=N/Nc2ccc(C)cc2)c(O)c1 | 83* | .
CC(=O)N1C(=O)/C(=C2\SC(=S)N(c3c(C)n(C)n(-c4ccccc4)c3=O)C2=O)c2ccccc21 | 99* | .
Cc1cccc(OCCCCc2c(C)n[nH]c2C)c1 | 70* | -3
COC(=O)C1=CN(CC2CCCO2)C=C(C(=O)OC)C1c1ccccc1C(F)(F)F (centres undefined) | 2 | 8
Cc1ccc(NC(=O)CSc2ncnc3ccccc23)cc1S(=O)(=O)N1CCCCCC1 | -23 | .
COCCCn1c(=N)c(C(=O)NCC2CCCO2)cc2c(=O)n3ccccc3nc21 (centres undefined) | -41 | 69*
CC(=O)NCCn1c(SCc2ccc(C)cc2C)nc2ccccc2c1=O | -14 | 10
Cc1ccc(NC(=O)C2(c3cccs3)CCOCC2)cc1C | -15 | .
Cc1c(C(=O)Nc2ccc(-c3nnc4n3CCCCC4)cc2)oc2ccc(Br)cc12 | -27 | .
Cc1cc(C)c2c(n1)nn1c(N3CCN(c4ccccc4)CC3)cc(C)nc21 | -26 | -27
Cc1ccc(C(C[N+](=O)[O-])c2c(C)[nH]n(-c3ccccc3)c2=O)cc1 (centres undefined) | 83* | .
CCOC(=O)c1cnn2c(C(F)(F)F)cc(-c3ccccc3)nc12 | -27 | -14
COC(=O)c1sc(NC(=O)C2CCCCC2C(=O)O)c(C(=O)OC)c1C (centres undefined) | -25 | 7
CN1CCc2cc3c(c4c2[C@H]1[C@H](O)c1ccccc1-4)OCO3 | 101* | -9
O=C(O[C@@H]1OC2COC(=O)c3cc(O)c(O)c(O)c3-c3c(cc(O)c(O)c3O)C(=O)O[C@@H]([C@H]1O)[C@@H]2O)c1cc(O)c(O)c(O)c1 | 54* | 3
O=C1C(=O)c2cccc3cccc1c23 | -28 | .
COc1ccccc1/C=C(/C(=O)OCC(=O)N(C)Cc1ccccc1)c1ccccc1 | -19 | .
COc1ccc(Cc2c3cc(OC)c(OC)cc3cc[n+]2C)cc1OC | . | 8
CC(CNC(=O)c1cc(Cl)ccc1[N+](=O)[O-])NC(=O)c1cc(Cl)ccc1[N+](=O)[O-] (centres undefined) | 14 | -6
O=C(C(Cc1ccccc1)NS(=O)(=O)c1cccc2cccnc12)N1CCc2ccccc21 (centres undefined) | -48 | -7
CN1CCN(CCCc2c3c(cc4c2CCC4)CCC3)CC1 | -23 | .
CC(c1ccccc1)N1C(=O)c2ccccc2C1O (centres undefined) | -13 | 6
Cc1cc(C)c2c(n1)nn1c(NCCOCCO)cc(C)nc21 | -23 | 44*
COc1ccc(NC(=O)/C(=C/c2cccnc2)NC(=O)c2cccs2)cc1 | 53* | .
CCCn1nnc(NC(=O)c2cccc(OCc3ccccc3)c2)n1 | 5 | 5
SMILES | YopH PTP inh | RmlCD inh mix
Cc1cccn2c(=O)c3cc(C(=O)NCC4CCCO4)c(=N)n(CCN4CCOCC4)c3nc12 (centres undefined) | -20 | .
CC1=CC(=C(C#N)c2nc3ccccc3s2)C=C(C)N1c1ccc(F)cc1 | 65* | .
N#Cc1cc2c(=O)n3ccccc3nc2n(CCCN2CCOCC2)c1=O | -46 | 79*
COc1cc(NC(=O)c2ccc3c(c2)OCO3)c2ncccc2c1 | -32 | -17
CC(=O)N=c1c(C#N)cc2c(=O)n3ccccc3nc2n1Cc1ccccc1 | -21 | .
COCCCNC(=O)CCCOc1ccccc1 | -16 | -17
COc1cc(NCCCCCCCN)c2ncccc2c1 | 52* | -15
O=C1CCC(=O)N1CC(=O)N1c2ccccc2Sc2ccccc21 | 54* | 8
CCCOc1ccc([N+](=O)[O-])c(N)c1 | -30 | .
COc1ccc(CNC(=O)CSc2ccc(Br)cc2)cc1OC | -27 | .
CCN(CC)C(=O)c1cc2c(=O)n3ccccc3nc2s1 | -20 | 27
CC(C)=C(C#N)c1nc2ccccc2s1 | 12 | -15
C=CCc1cccc2cc(C(=O)Nc3ccc(F)cc3)c(=O)oc12 | -43 | .
COc1ccc(CCCC(=O)NCc2ccccc2)cc1C | -33 | .
O=C(COC(=O)c1ccc([N+](=O)[O-])s1)Nc1ccccc1 | 50* | .
COc1ccc(C(C(=O)NC2CCCCC2)N(C(=O)CCl)c2cccc(Cl)c2)cc1 (centres undefined) | -30 | .
N#CC(C#N)=c1ccc2c(c1)NC1(CCCCC1)N=2 | 92* | -10
S=C(NCc1ccco1)N/N=C/c1ccccc1Cl | -28 | .
CNC(=O)c1cc2c(=O)n3cccc(C)c3nc2n(C(C)C)c1=N | -24 | 89*
Cc1cccn2c(=O)c3cc(C(=O)NCc4ccco4)c(=N)n(CCOCCO)c3nc12 | -35 | 17
